From the emibetuzumab library of Makowski et al. (2022)
This is one part of the list. The true hit rate is not given.

B1: VH:VL chains; a variant is named by its letters at X, in order (parent)
chain 1: QVQLVQSGAEVKKPGASVKVSCKASGYTFTDYXMHWVRQAPGQGLEWMGXVNPNXXXTTYNQKFEGRVTMTTDTSTSTAYMELRSLRSDDTAVYYCARXNXLDXWGQGTTVTVSS
chain 2: DIQMTQSPSSLSASVGDRVTITCSVSSSVSSIYLHWYQQKPGKAPKLLIYSTSNLASGVPSRFSGSGSGTDFTLTISSLQPEDFATYYCQVYSGYPLTFGGGTKVEIK

Variants of: B1
Assay: yeast display scFab, FACS + sequencing
Conditions: with MET
Summary of the method: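 A yeast surface library of scFab variants carrying heavy-chain CDR mutations went through two magnetic enrichment rounds on Protein A beads coated with HGFR-Fc, then FACS. For sorting, cells were labelled for 3 h at room temperature with 1 nM HGFR-Fc and anti-Myc in PBSB containing 1% milk, and the top 50% of antigen-positive cells were gated. Input and round-3 sorted populations were deep sequenced in two replicates. A sequence was called an antigen binder if it appeared in both antigen-positive samples and a non-binder if it appeared only in the input.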

Variant	antigen binding call
DTGTGSWD	no binding
VTEGGDAA	no binding
FTGRGAVA	no binding
FTRAGAAA	no binding
FKGRGAAY	binds
FTGRGAAA	binds
SEARSDSV	no binding
DRAGDDGY	no binding
YRAGDSGY	binds
VKAGDAVY	no binding
VRAGDSGY	binds
YTGTSDLA	no binding
FRGRGVGA	binds
FRGRGYGA	no binding
FRGRGAGA	binds
YRGRGVGA	binds
ARGGDDGA	no binding
VGGTSSGA	no binding
ATGTGSGA	no binding
VRGTGSGA	binds
VRGKGSGA	binds
VRGKGSLA	binds
VTGEDSLA	no binding
VGGTGSGA	no binding

Variant	antigen binding call
VAEKGSGA	no binding
VKGKGDLA	no binding
FERTSVWF chain 1 L45F	no binding
SAGGDYVF	no binding
YRGESAWV	binds
YRGEGDAV	binds
DREEGDAV	no binding
YTGEGSWV	binds
YTTRGSWV	no binding
YTGEGDGV	no binding
YRGRSAWV	binds
YRGEGDAA	no binding
VTKAASWV	no binding
SEEASAVY	no binding
DKTGDDGS	no binding
YRGEGAWV	binds
VEGAAAGS	no binding
YRGRDSSS	binds
YRGRDDLA	no binding
YRGAAASS	binds
YRGRDASA	binds
YRGRSASS	binds
ATGEGDGV	no binding
SEARSFGV	no binding

Variant	antigen binding call
YRGRSAGS	binds
YRGRDASS	binds
DAGGASGV	no binding
VRRRGAGV	binds
VRGTDAGV	no binding
VRRRGAVV	binds
VERASAVV	no binding
VRGTDAVV	no binding
SGRGNSGV	no binding
DARADSGV	no binding
AARADDGV	no binding
YRTRDSGV	binds
YRAKGAGV	binds
YRAKGSGV	binds
YRTKGSGV	binds
YGAKGDGV	no binding
DTGTGASD	no binding
VAGGDAGV	no binding
AREEGFSV	no binding
YRAGDAVV	binds
YRAKGAVV	binds
ARAGDAVV	no binding
DRAGDDVV	no binding
AARADSSA	no binding

Variant	antigen binding call
VGGGADVA	no binding
VTKTGAAA	binds
VTAGSDAV	no binding
YTERGDAV	no binding
VTKTGDAV	binds
YTGTSDAV	no binding
VTGTGDAV	no binding
VTKTGDVA	no binding
VTTKSAAA	no binding
YTKTGDAV	binds
DKEGGYSV	no binding
DAKEGSLD	no binding
SAAGADWS	no binding
YRTAGAGV	binds
YRTAGSGV	binds
YRTADVGV	no binding
FAGGGDLV	no binding
VKARGSGD	binds
FKARGSVD	binds
VKGKDSGD	no binding
VKARGSVD	binds
FTETGSVD	no binding
VEEEGSVD	no binding
VEGGGSVD	no binding

Variant	antigen binding call
VKAAGSVD	no binding
VTGTGSGD	no binding
VKERGSVD	binds
VTGTGYVF	no binding
FRGKGASS	binds
YRGKGAAS	binds
FRGKGAAS	binds
FRGKGAGY	binds
VTGEDDGD	no binding
DAKENAGD	no binding
VAKEGAWV	no binding
VEARNAGA	no binding
DEGGTDVA	no binding
SAEATDLY	no binding
FAKAGFVA	no binding
FRGKGAVS	binds
FRGKGAGS	binds
YRGKGAVS	binds
YRRRGALF	binds
YRRRGSLF	binds
YKEGDSGV chain 1 R87K	no binding
YKGRGALA	binds
YAGRGDLA	no binding
YKGGDDLA	no binding

Variant	antigen binding call
SKGRGALA	binds
FKGRGSLA	binds
YKGRGSLA	binds
STGRAALA	no binding
FKEGGSAA	no binding
SKERGDVA	no binding
VEEEGDWD	no binding
VKGRSDSA	no binding
YKKGGSLA	binds
SKGRSDGA	no binding
SKGRSSLA	binds
DKEEDSLA	no binding
YGKGGDLA	no binding
FKRAGSLA	binds
VGGTSDWA	no binding
SRGRGAVD	binds
SRGRGSVD	binds
SRTGSDVD	no binding
SRGRGYGD	no binding
SGGKNSVD	no binding
SGEGGAAV	no binding
YRGRGALF	binds
YRGRGVLF	binds
VRGRGALF	binds

Variant	antigen binding call
VRGRGVSY	no binding
AARADDWV	no binding
FTEEGDGA	no binding
DAGEAFSF	no binding
AGGGNDGV	no binding
FRGRGSAF	binds
FRGRSSAF	binds
YEERSDAF	no binding
SAEGDAAD	no binding
SGEGGAGA	no binding
SRARGAGA	binds
DAARGAAA	no binding
ARAASAGA	no binding
SRARGAAA	binds
SRGRGFAA	no binding
SEEGTDWD	no binding
VATGDDVD	no binding
FKTKNYAD	no binding
DKEGGDVV	no binding
FTGTGSGA	no binding
FRGRDYGA	no binding
FRGESAGA	binds
FRGESAAA	binds
FRGESSGA	binds

Variant	antigen binding call
YAAGSDVY	no binding
DGGKNDGD	no binding
DGTGGAGA	no binding
DTGGDAGV	no binding
DATGGDVV	no binding
FTEEGDGV	no binding
YRAGSSGV	binds
YRAESSGV	binds
YAEESSGV	no binding
YRAKSSGV	binds
VAGAGDVV	no binding
FARKSFGS	no binding
YRRRGSVA	binds
YRKRGSSA	binds
YRRRGSSA	binds
YAKRGSWA	no binding
DEGGTSLD	no binding
VTAGDAGD	no binding
YKAGDAGD	binds
YKARGAAD	binds
VEAGDAGD	no binding
YKAKGAAD	binds
YKGKGDAD	no binding
YKAEDVGD	no binding

Variant	antigen binding call
YKAKGAGD	binds
FAEGDDVV	no binding
ARAGGSVV	binds
ARAAGDWV	no binding
FRGRGSLV	binds
FRKAAVAV	no binding
AEERDSVV	no binding
FRKRGSAV	binds
AEAGDAVV	no binding
FTTGGSAV chain 1 M48I	no binding
ARARGSWV	binds
ARAKTSWV	no binding
SEARSYLV	no binding
SEARSDVD	no binding
FRGRDVAV	no binding
FRGRGSWV	binds
FRGRGSAV	binds
FRGRGSVV	binds
FTKAASWV	no binding
FRARGSWV	binds
